Assay results from PubChem BioAssay (Tox21).
Inconclusive results are not listed. The source made the active and inactive calls. Unless noted, calls come from the whole dose curve.

Tests used:
[1] = qHTS assay to identify small molecule agonists of the vitamin D receptor (VDR) signaling pathway - cell viability counter screen (AID 743224; active = well fitted curve in the direction sought with a large enough effect in the repeat runs; an effect the other way counts as inactive or inconclusive; note: series mostly up to about 63 µM; % is set by controls: 0 for no effect and ±100 for the full control effect; nearly all actives have a fitted effect of over 50% in size)
How it was run: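 Compounds were pin-transferred onto VDR-bla cells plated 4 h earlier; following 16 h incubation at 37C, cell viability was quantified by CellTiter-Glo luminescence after 30 min at room temperature.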

[2] = qHTS assay to identify small molecule antagonists of the vitamin D receptor (VDR) signaling pathway - cell viability counter screen (AID 743225; active = well fitted curve in the direction sought with a large enough effect in the repeat runs; an effect the other way counts as inactive or inconclusive; note: % is set by controls: 0 for no effect and ±100 for the full control effect; nearly all actives have a fitted effect of over 50% in size)
How it was run: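 HEK293T VDR-bla; cpd + 1a,25-(OH)2D3 3 nM final, 16 h 37C/5% CO2; B/G FRET substrate 2 h RT; then CellTiter-Glo 30 min RT, luminescence.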

[3] = qHTS assay to identify small molecule agonists of the NFkB signaling pathway (AID 1159509; active = well fitted curve in the direction sought with a large enough effect in the signal ratio in the repeat runs, not every such curve was filed as active; the % refers to the signal ratio; note: series mostly up to about 61 µM; % is set by controls: 0 for no effect and ±100 for the full control effect)
How it was run: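 Agonist activity was read as beta-lactamase-driven FRET change (460 and 530 nm emission, 405 nm excitation) following 1.5 hr substrate loading at room temperature. Beforehand, ME-180 NFkB-bla reporter cells were treated with compounds for 5 hr at 37 C.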

[4] = qHTS assay to identify small molecule agonists of the NFkB signaling pathway - cell viability counter screen (AID 1159515); note: series mostly up to about 61 µM; % is set by controls: 0 for no effect and ±100 for the full control effect; nearly all actives have a fitted effect of over 55% in size
How it was run: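 Parallel cytotoxicity counter screen in ME-180 cells carrying an NFkB-response-element beta-lactamase reporter, 2,000 cells/well. Compound exposure lasted 5 hr at 37 C, 5% CO2. Cell viability was quantified by CellTiter-Glo luminescence.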

[5] = qHTS assay to identify small molecule agonists of the endoplasmic reticulum stress response signaling pathway (AID 1159516; active = well fitted activation curve with a large enough effect in the signal ratio in the repeat runs, not every such curve was filed as active; the % refers to the signal ratio; note: % is set by controls: 0 for no effect and ±100 for the full control effect)
How it was run: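 Using a HeLa line with an ESRE-driven beta-lactamase gene, agonist activity was measured by FRET substrate fluorescence (460 and 530 nm emission) after cells were treated with compounds for 5 hr at 37 C and 5% CO2.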

[6] = qHTS assay to identify small molecule agonists of the endoplasmic reticulum stress response signaling pathway - cell viability counter screen (AID 1159517);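 note: HeLa cells carrying an ER stress response element beta-lactamase reporter; series mostly up to about 61 µM; % is set by controls: 0 for no effect and ±100 for the full control effect; nearly all actives have a fitted effect of over 50% in size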
How it was run: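 In parallel with the ESRE reporter read, cytotoxicity was scored by CellTiter-Glo luminescence (30 min, room temperature) on HeLa ESRE-bla cells dosed for 5 hr.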

[7] = qHTS assay to identify small molecule antagonists of the retinoid-related orphan receptor gamma (ROR-gamma) signaling pathway - cell viability counter screen (AID 1159520; active = well fitted curve in the direction sought with a large enough effect in the repeat runs; an effect the other way counts as inactive or inconclusive; note: % is set by controls: 0 for no effect and ±100 for the full control effect; nearly all actives have a fitted effect of over 50% in size)
How it was run: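 Tet-on ROR gamma CHO cells were given compounds for 2 hr, then doxycycline hyclate at 1 uM final, and incubated 16 hr at 37 C. Viability was measured as ATP content by CellTiter-Glo luminescence.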

[8] = target: Nuclear receptor ROR-gamma (Homo sapiens) (UniProt P51449); test: qHTS assay to identify small molecule antagonists of the retinoid-related orphan receptor gamma (ROR-gamma) signaling pathway (AID 1159521; active = well fitted curve in the direction sought with a large enough effect in the repeat runs; an effect the other way counts as inactive or inconclusive)
How it was run: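 Cells were plated, rested 4 h at 37 C, exposed to compounds for 2 h, then given 1 uM final doxycycline hyclate to induce RORγ expression. After 16 h, ONE-Glo luminescence from the ROR response element reporter was measured.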

[9] = qHTS assay to identify small molecule agonists of the AP-1 signaling pathway - cell viability counter screen (AID 1159525); note: nearly all actives have a fitted effect of over 55% in size
How it was run: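 Same-well cytotoxicity counter screen of the Tox21 10K library in ME-180 cells. The readout is ATP-dependent luminescence after 5 h compound treatment. Data are normalised to DMSO and tetra n-octyl ammonium bromide controls.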

[10] = qHTS assay to identify small molecule agonists of the AP-1 signaling pathway (AID 1159526); note: % is set by controls: 0 for no effect and ±100 for the full control effect

BrCc1ccc(Br)cc1
inactive: Potency [1] | Potency [2] | outcome [3] | outcome [4] | outcome [5] | Potency [6] | Potency [7] | Potency [8] | Potency [9] | outcome [10]

CCN(CC)CCOC(=O)C(O)(c1ccccc1)c1ccccc1
inactive: Potency [1] | Potency [2] | outcome [3] | outcome [4] | outcome [5] | Potency [6] | Potency [7] | Potency [8] | Potency [9] | outcome [10]

O=c1[nH]c2ccccc2o1
inactive: Potency [1] | Potency [2] | outcome [3] | outcome [4] | outcome [5] | Potency [6] | Potency [7] | Potency [8] | Potency [9] | outcome [10]

CCOP(=S)(OCC)Oc1ccc(Cl)cc1Cl
inactive: Potency [1] | Potency [2] | outcome [3] | outcome [4] | outcome [5] | Potency [6] | Potency [7] | Potency [8] | Potency [9] | outcome [10]

CCc1cc(OC)c(C[C@H](C)N)cc1OC
inactive: Potency [1] | outcome [3] | outcome [4] | outcome [5] | Potency [6] | Potency [7] | Potency [8] | Potency [9] | outcome [10]

Cc1cccc2sc3nncn3c12
inactive: Potency [1] | Potency [2] | outcome [3] | outcome [4] | outcome [5] | Potency [6] | Potency [7] | Potency [8] | Potency [9] | outcome [10]

CCN[C@H](C)Cc1cccc(C(F)(F)F)c1
inactive: Potency [1] | Potency [2] | outcome [3] | outcome [4] | outcome [5] | Potency [6] | Potency [7] | Potency [8] | Potency [9] | outcome [10]

CCCCCCC(=O)CCCCCC/C=C/C[C@@H](O)[C@H](O)[C@@](N)(CO)C(=O)O
inactive: Potency [1] | Potency [2] | outcome [3] | outcome [4] | outcome [5] | Potency [6] | activity, negative = cytotoxicity [7] 4.11% [at 19 µM] | activity change, negative = inhibition [8] -12.3% [at 19 µM] | viability change, negative = cytotoxic [9] -3.45% [at 15.8 µM] | activation [10] -2.3% [at 15.8 µM]

O=C(Cl)c1ccccc1
inactive: Potency [1] | Potency [2] | outcome [3] | outcome [4] | outcome [5] | Potency [6] | Potency [7] | Potency [8] | Potency [9] | outcome [10]

COC[C@@H](NC(C)=O)C(=O)NCc1ccccc1
inactive: Potency [1] | Potency [2] | outcome [3] | outcome [4] | outcome [5] | Potency [6] | Potency [7] | Potency [8] | Potency [9] | outcome [10]

COc1cc(CC(C)N)cc(OC)c1OC (centres undefined)
inactive: Potency [1] | Potency [2] | outcome [3] | outcome [4] | outcome [5] | Potency [6] | Potency [7] | Potency [8] | Potency [9] | outcome [10]

CC(=O)CN(CC(C)=O)N=O
inactive: Potency [1] | Potency [2] | outcome [3] | outcome [4] | outcome [5] | Potency [6] | Potency [7] | Potency [8] | Potency [9] | outcome [10]

COc1ccc(C=O)cc1O
inactive: Potency [1] | Potency [2] | outcome [3] | outcome [4] | outcome [5] | Potency [6] | Potency [7] | Potency [8] | Potency [9] | outcome [10]

O=C(NC(O)C(Cl)(Cl)Cl)NC(O)C(Cl)(Cl)Cl (centres undefined)
inactive: Potency [1] | Potency [2] | outcome [3] | outcome [4] | outcome [5] | Potency [6] | Potency [7] | Potency [8] | Potency [9] | outcome [10]

CCOC(=O)NC(C)(C)Cc1ccc(Cl)cc1
inactive: Potency [1] | Potency [2] | outcome [3] | outcome [4] | outcome [5] | Potency [6] | Potency [7] | Potency [8] | Potency [9] | outcome [10]

CCCOC(=O)Cc1ccc(OCC(=O)N(CC)CC)c(OC)c1
inactive: Potency [1] | Potency [2] | outcome [3] | outcome [4] | outcome [5] | Potency [6] | Potency [7] | Potency [8] | Potency [9] | outcome [10]

C=C(Cl)CSC(=S)N(CC)CC
inactive: Potency [1] | Potency [2] | outcome [3] | outcome [4] | outcome [5] | Potency [6] | Potency [7] | Potency [8] | Potency [9] | outcome [10]

CCNP(=S)(OC)O/C(C)=C/C(=O)OC(C)C (centres undefined)
inactive: Potency [1] | Potency [2] | outcome [3] | outcome [4] | outcome [5] | Potency [6] | Potency [7] | Potency [8] | Potency [9] | outcome [10]

CCCCCCCC(=O)Cl
inactive: Potency [1] | Potency [2] | outcome [3] | outcome [4] | outcome [5] | Potency [6] | Potency [7] | Potency [8] | Potency [9] | outcome [10]

CC1=C2[C@H]3OC(=O)[C@@H](C)[C@@H]3CC[C@@]2(C)C=CC1=O
inactive: Potency [1] | Potency [2] | outcome [3] | outcome [4] | outcome [5] | Potency [6] | Potency [7] | Potency [8] | Potency [9] | outcome [10]

CC(C)C(C)(N)C#N (centres undefined)
inactive: Potency [1] | Potency [2] | outcome [3] | outcome [4] | outcome [5] | Potency [6] | Potency [7] | Potency [8] | Potency [9] | outcome [10]

O=C(Cl)C(Cl)Cl
inactive: Potency [1] | Potency [2] | outcome [3] | outcome [4] | outcome [5] | Potency [6] | Potency [7] | Potency [8] | Potency [9] | outcome [10]

CCN1CCCC1CNC(=O)C(O)(c1ccccc1)c1ccccc1 (centres undefined)
inactive: Potency [1] | Potency [2] | outcome [3] | outcome [4] | outcome [5] | Potency [6] | Potency [7] | Potency [8] | Potency [9] | outcome [10]

C[C@H](N)C(=O)c1ccccc1
inactive: Potency [1] | Potency [2] | outcome [3] | outcome [4] | outcome [5] | Potency [6] | Potency [7] | Potency [8] | Potency [9] | outcome [10]

CCC1(c2cccc(O)c2)CCCCN(C)C1 (centres undefined)
inactive: Potency [1] | Potency [2] | outcome [3] | outcome [4] | outcome [5] | Potency [6] | Potency [7] | Potency [8] | Potency [9] | outcome [10]
